Laboratory results taken from PubChem BioAssay (Tox21).
Records with an inconclusive call do not appear. Activity calls are given as the source filed them. Unless noted, the call rests on the fitted dose curve; in most records, active means well fitted curve in the direction sought with a large enough effect in the repeat runs; inconclusive means weak or mixed curves; inactive means no such curve, though single readings can be large; an effect the other way counts as inactive or inconclusive.

Columns and labels:
[1] = qHTS assay to identify small molecule agonists of the peroxisome proliferator-activated receptor delta (PPARd) signaling pathway - cell viability counter screen (AID 743211); further: nearly all actives have a fitted effect of over 55% in size
In short: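 Luminescent ATP viability assay (CellTiter-Glo, 30 min RT) in UAS-bla HEK293H cells carrying the PPAR delta reporter construct, 3000 cells/well, after a 17 h compound treatment at 37 C.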

[2] = qHTS assay to identify small molecule antagonists of the peroxisome proliferator-activated receptor delta (PPARd) signaling pathway - cell viability counter screen (AID 743213); further: nearly all actives have a fitted effect of over 50% in size
In short: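 In this counter screen, HEK293H cells carrying a UAS-beta-lactamase reporter are co-treated with test compounds and 300 nM L165041 (final) for 17 h at 37 C; cell viability is quantified by CellTiter-Glo luminescence.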

[3] = qHTS assay to identify small molecule agonists of the farnesoid-X-receptor (FXR) signaling pathway - cell viability counter screen (AID 743218); further: nearly all actives have a fitted effect of over 45% in size
In short: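 After 16 h at 37 C with test compounds, FXR-bla HEK 293T cells were given LiveBLAzer B/G substrate for 2 h at RT and then CellTiter-Glo; luminescence was taken after 30 min.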

[4] = molecular target: Vitamin D3 receptor (Homo sapiens) (UniProt P11473); test: qHTS assay to identify small molecule agonists of the vitamin D receptor (VDR) signaling pathway (AID 743222; calls by dose curve)
In short: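 VDR-bla cells were seeded, left 4 h, treated with compounds in DMSO for 16 h, incubated 2 h at RT with B/G FRET substrate, and read for fluorescence.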

[5] = molecular target: Vitamin D3 receptor (Homo sapiens) (UniProt P11473); test: qHTS assay to identify small molecule antagonists of the vitamin D receptor (VDR) signaling pathway (AID 743223; active means well fitted inhibition curve with a large enough effect in the signal ratio in the repeat runs, not every such curve was filed as active; the % refers to the signal ratio)
In short: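 Agonist 1alpha,25-dihydroxyvitamin D3 (3 nM in well) was added with each compound to VDR-bla cells preincubated 4 h. Cells stood 16 h at 37C, then FRET substrate 2 h at room temperature; fluorescence intensity recorded.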

[6] = qHTS assay to identify small molecule agonists of the vitamin D receptor (VDR) signaling pathway - cell viability counter screen (AID 743224); further: series mostly up to about 63 µM; nearly all actives have a fitted effect of over 50% in size
In short: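 Here cell health was gauged by luminescent ATP detection (CellTiter-Glo, 30 min RT) in VDR-bla cells that had been incubated with test compounds for 16 h at 37C and 5% CO2.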

[7] = qHTS assay to identify small molecule antagonists of the vitamin D receptor (VDR) signaling pathway - cell viability counter screen (AID 743225); further: nearly all actives have a fitted effect of over 50% in size
In short: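 Luminescent cell viability (CellTiter-Glo) in VDR-bla HEK 293T cells after 16 h compound exposure at 37C in the presence of 3 nM final 1-alpha,25-dihydroxy vitamin D3.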

[8] = qHTS assay to identify small molecule agonists of the NFkB signaling pathway - cell viability counter screen (AID 1159515; calls by dose curve; further: series mostly up to about 61 µM; nearly all actives have a fitted effect of over 55% in size)
In short: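 5 hr compound treatment of NFkB-bla ME-180 cells (2,000/well, seeded overnight beforehand), followed by reporter substrate for 1.5 hr. CellTiter-Glo added afterward; luminescence after 30 min RT.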

[9] = qHTS assay to identify small molecule agonists of the endoplasmic reticulum stress response signaling pathway (AID 1159516; active means well fitted activation curve with a large enough effect in the signal ratio in the repeat runs, not every such curve was filed as active; the % refers to the signal ratio)
In short: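 Reporter HeLa cells (ESRE-beta-lactamase) underwent 5 hr compound incubation at 37 C and 5% CO2 in quantitative HTS format. Detection followed 2 hr of FRET substrate loading at room temperature.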

[10] = qHTS assay to identify small molecule agonists of the endoplasmic reticulum stress response signaling pathway - cell viability counter screen (AID 1159517; calls by dose curve;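 further: HeLa cells carrying an ER stress response element beta-lactamase reporter; series mostly up to about 61 µM; nearly all actives have a fitted effect of over 50% in size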)
In short: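 Counter-screen wells were identical to the reporter wells. Cells were plated at 1,500 per well and dosed for 5 hr, then read for luminescence 30 min after CellTiter-Glo addition.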

[11] = qHTS assay to identify small molecule antagonists of the retinoid-related orphan receptor gamma (ROR-gamma) signaling pathway - cell viability counter screen (AID 1159520); further: nearly all actives have a fitted effect of over 50% in size
In short: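 Tet-on ROR gamma CHO cells were given compounds for 2 hr, then doxycycline hyclate at 1 uM final, and incubated 16 hr at 37 C. Viability was measured as ATP content by CellTiter-Glo luminescence.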

[12] = molecular target: Nuclear receptor ROR-gamma (Homo sapiens) (UniProt P51449); test: qHTS assay to identify small molecule antagonists of the retinoid-related orphan receptor gamma (ROR-gamma) signaling pathway (AID 1159521; further: nearly all actives have a fitted effect of over 50% in size; further: potency means the concentration at half of the fitted maximal effect)
In short: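 CHO cells expressing RORγ under a TET-on promoter, luciferase under RORE control. Dox 1 uM final, 16 h; compounds added 2 h prior. Luminescence decrease measured.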

[13] = qHTS assay to identify small molecule agonists of the AP-1 signaling pathway - cell viability counter screen (AID 1159525; calls by dose curve; further: nearly all actives have a fitted effect of over 55% in size)
In short: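 AP-1-bla ME-180 cells in Opti-MEM with 0.5% dialyzed FBS, compound exposure 5 h at 37 C in 15-point titration. Viability read in the same wells as ATP content by CellTiter-Glo luminescence, normalised to tetra-n-octylammonium bromide and DMSO controls.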

[14] = qHTS assay to identify small molecule agonists of the AP-1 signaling pathway (AID 1159526; calls by dose curve)
[15] = molecular target: Retinoic acid receptor RXR-alpha (Homo sapiens) (UniProt P19793); test: qHTS assay to identify small molecule agonists of the RXR signaling pathway (AID 1159527; calls by dose curve; further: nearly all actives have a fitted effect of over 35% in size)
In short: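 Beta-lactamase reporter assay, agonist format. Engineered HEK 293T line, charcoal-stripped FBS at 2%, overnight (16 hr) exposure, fluorescence at 460 and 530 nm after 405 nm excitation.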

[16] = molecular target: Peroxisome proliferator-activated receptor delta (Homo sapiens) (UniProt Q03181); test: qHTS assay to identify small molecule agonists of the peroxisome proliferator-activated receptor delta (PPARd) signaling pathway (AID 743212; calls by dose curve)
In short: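 Quantitative high-throughput agonist screen in a HEK293H beta-lactamase reporter line under UAS control. Compounds in DMSO, at 37 C. Fluorescence read after 2 h with FRET substrate at room temperature.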

[17] = molecular target: Peroxisome proliferator-activated receptor delta (Homo sapiens) (UniProt Q03181); test: qHTS assay to identify small molecule antagonists of the peroxisome proliferator-activated receptor delta (PPARd) signaling pathway (AID 743215; active means well fitted inhibition curve with a large enough effect in the signal ratio in the repeat runs, not every such curve was filed as active; the % refers to the signal ratio;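 further: cells stimulated with agonist L165041 at 300 nM final during compound exposure; series mostly up to about 62 µM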)
In short: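 With L165041 present at 300 nM final, compounds were incubated 17 h at 37 C on PPARd UAS-bla HEK293H cells. A FRET-based beta-lactamase substrate was then applied for 2 h at room temperature and fluorescence intensity recorded.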

[18] = qHTS assay to identify small molecule antagonists of the farnesoid-X-receptor (FXR) signaling pathway - cell viability counter screen (AID 743221; active means well fitted cell-killing curve with a large enough effect in the repeat runs, not every such curve was filed as active; further: nearly all actives have a fitted effect of over 50% in size)
In short: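 In GeneBLAzer FXR-UAS-bla HEK 293T cells stimulated with 50 uM chenodeoxycholic acid (final), compounds acted for 16 h at 37 C. Viability was assessed afterwards by CellTiter-Glo luminescence.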

[19] = molecular target: Bile acid receptor (Homo sapiens) (UniProt Q96RI1); test: qHTS assay to identify small molecule antagonists of the farnesoid-X-receptor (FXR) signaling pathway (AID 743217; active means well fitted inhibition curve with a large enough effect in the signal ratio in the repeat runs, not every such curve was filed as active; the % refers to the signal ratio)
In short: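 In this cell-based antagonist screen, inhibition of CDCA-driven (50 uM final) UAS-beta-lactamase expression in HEK 293T cells was measured by FRET fluorescence following 16 h compound exposure at 37 °C.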

[20] = molecular target: Bile acid receptor (Homo sapiens) (UniProt Q96RI1); test: qHTS assay to identify small molecule agonists of the farnesoid-X-receptor (FXR) signaling pathway (AID 743220; active means well fitted activation curve with a large enough effect in the signal ratio in the repeat runs, not every such curve was filed as active; the % refers to the signal ratio)
In short: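 Beta-lactamase reporter under UAS control in GeneBLAzer FXR HEK 293T cells (5000/well) measured with LiveBLAzer FRET substrate after 2 h at room temperature. Compound exposure lasted 16 h at 37C.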

Measured: Potency

Peroxisome proliferator-activated receptor delta (Homo sapiens), sequence (Q03181 whole entry, looked up): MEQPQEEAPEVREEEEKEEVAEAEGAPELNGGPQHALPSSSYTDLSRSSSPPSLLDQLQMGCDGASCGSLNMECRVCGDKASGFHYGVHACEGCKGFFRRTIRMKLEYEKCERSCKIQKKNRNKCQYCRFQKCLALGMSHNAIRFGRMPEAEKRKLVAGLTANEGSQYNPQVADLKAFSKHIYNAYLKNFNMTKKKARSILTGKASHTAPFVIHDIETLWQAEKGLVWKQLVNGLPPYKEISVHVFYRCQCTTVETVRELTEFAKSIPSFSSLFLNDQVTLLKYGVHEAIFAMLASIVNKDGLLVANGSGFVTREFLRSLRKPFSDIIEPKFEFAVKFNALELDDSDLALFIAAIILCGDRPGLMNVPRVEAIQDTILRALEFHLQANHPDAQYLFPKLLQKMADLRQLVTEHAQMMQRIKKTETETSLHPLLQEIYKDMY
Retinoic acid receptor RXR-alpha (Homo sapiens), sequence (P19793 whole entry, looked up): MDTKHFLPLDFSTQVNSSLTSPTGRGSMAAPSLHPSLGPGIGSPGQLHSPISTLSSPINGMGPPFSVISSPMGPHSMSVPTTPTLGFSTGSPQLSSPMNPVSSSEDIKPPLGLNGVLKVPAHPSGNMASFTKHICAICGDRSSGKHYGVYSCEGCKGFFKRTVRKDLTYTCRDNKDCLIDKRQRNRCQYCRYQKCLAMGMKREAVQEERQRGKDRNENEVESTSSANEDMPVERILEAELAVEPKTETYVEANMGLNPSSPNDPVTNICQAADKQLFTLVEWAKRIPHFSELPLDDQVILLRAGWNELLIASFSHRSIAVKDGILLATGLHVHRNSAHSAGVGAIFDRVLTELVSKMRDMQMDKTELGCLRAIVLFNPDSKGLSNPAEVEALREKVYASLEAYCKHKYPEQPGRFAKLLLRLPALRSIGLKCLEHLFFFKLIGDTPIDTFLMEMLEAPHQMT
Bile acid receptor (Homo sapiens), sequence (Q96RI1 whole entry, looked up): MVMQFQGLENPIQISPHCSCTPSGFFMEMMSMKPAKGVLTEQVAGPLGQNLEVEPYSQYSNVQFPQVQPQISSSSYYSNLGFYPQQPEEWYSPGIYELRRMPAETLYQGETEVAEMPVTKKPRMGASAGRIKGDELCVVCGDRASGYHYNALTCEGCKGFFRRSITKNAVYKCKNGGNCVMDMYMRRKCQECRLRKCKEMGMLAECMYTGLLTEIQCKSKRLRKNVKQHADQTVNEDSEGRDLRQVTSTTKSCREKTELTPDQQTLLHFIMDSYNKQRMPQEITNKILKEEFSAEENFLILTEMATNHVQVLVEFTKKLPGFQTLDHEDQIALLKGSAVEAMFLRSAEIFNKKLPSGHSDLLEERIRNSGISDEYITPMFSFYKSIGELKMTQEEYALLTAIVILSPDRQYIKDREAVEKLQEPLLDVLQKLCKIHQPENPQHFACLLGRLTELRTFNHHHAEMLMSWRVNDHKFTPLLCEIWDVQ
Vitamin D3 receptor (Homo sapiens), sequence (P11473 whole entry, looked up): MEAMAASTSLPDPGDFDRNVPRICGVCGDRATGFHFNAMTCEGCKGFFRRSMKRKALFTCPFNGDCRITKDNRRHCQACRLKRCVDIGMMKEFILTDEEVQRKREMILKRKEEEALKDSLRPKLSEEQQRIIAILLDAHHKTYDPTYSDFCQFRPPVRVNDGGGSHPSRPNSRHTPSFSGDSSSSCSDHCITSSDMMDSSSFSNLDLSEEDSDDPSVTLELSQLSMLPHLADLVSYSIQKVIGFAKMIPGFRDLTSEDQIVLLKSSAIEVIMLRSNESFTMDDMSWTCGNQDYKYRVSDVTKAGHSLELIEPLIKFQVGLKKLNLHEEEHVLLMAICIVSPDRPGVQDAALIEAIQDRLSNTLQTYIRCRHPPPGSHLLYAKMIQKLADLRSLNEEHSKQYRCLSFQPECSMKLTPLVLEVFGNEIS

Nc1ccc2ccccc2c1
not listed: [16] | [17] | [18] | [19] | [20]
inactive: all other assays above

ClCc1ccccn1
not listed: [19] | [20]
inactive: all other assays above

C[C@]12CC[C@H]3[C@@H](CCC4=CC(=O)CC[C@@H]43)[C@@H]1CC[C@@H]2O
inactive: all assays above

O=C1CCCO1
not listed: [7] | [15] | [16] | [18]
inactive: all other assays above

CNC(=O)Oc1cccc2c1OC(C)(C)C2
not listed: [7] | [12] | [19] | [20]
inactive: all other assays above

C=C(C)C#N
not listed: [16]
inactive: all other assays above

CS(=O)(=O)NC(=O)c1cc(Oc2ccc(C(F)(F)F)cc2Cl)ccc1[N+](=O)[O-]
not listed: [5] | [7] | [16] | [17]
inactive: all other assays above

c1ccc2c(c1)Nc1ccccc1S2
not listed: [4] | [5] | [14] | [16] | [19] | [20]
inactive: all other assays above

CCC/C=N/O
not listed: [7] | [16] | [17]
inactive: all other assays above

Clc1ccccc1-c1nnc(-c2ccccc2Cl)nn1
not listed: [7] | [16] | [19] | [20]
inactive: all other assays above

CC1(C)C(C(=O)OC(C#N)c2cccc(Oc3ccccc3)c2)C1(C)C (centres undefined)
active: [12] 48.9 µM
not listed: [15] | [16] | [18] | [19]
inactive: all other assays above

N#CC(c1ccccc1)c1ccccc1
not listed: [18]
inactive: all other assays above

CC1CC(=O)O1 (centres undefined)
inactive: all assays above

CCOS(=O)(=O)OCC
not listed: [16] | [19] | [20]
inactive: all other assays above

CCN(CC)C(=O)C(C)Oc1cccc2ccccc12 (centres undefined)
not listed: [4] | [5] | [15] | [16] | [18]
inactive: all other assays above
